Laboratory results taken from PubChem BioAssay (Tox21).
“And” between values parts separate entries of the source, which are not always exact repeats. Equal values may be shown once. Results filed as inconclusive are left out. Where a call stands in place of a potency, no number is given. The source holds several records for some structures; these can differ, active in one and inactive in another. The source made the active and inactive calls. Unless noted, the call rests on the fitted dose curve; in most records, active means well fitted curve in the direction sought with a large enough effect in the repeat runs; inconclusive means weak or mixed curves; inactive means no such curve, though single readings can be large; an effect the other way counts as inactive or inconclusive.

Legend:
[1] = qHTS assay to identify small molecule agonists of the androgen receptor (AR) signaling pathway in the presence of an antagonist - cell viability counter screen (AID 1259379); further: nearly all actives have a fitted effect of over 25% in size; further: potency means the concentration at half of the fitted maximal effect
In short: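 Each compound was tested at 15 concentrations on MDA-kb2 cells in the presence of 3.0uM nilutamide. Viability was measured by CellTiter-Fluor fluorescence after a 16 hr incubation at 37C in a CO2-free atmosphere.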

[2] = qHTS assay to identify small molecule antagonists of the estrogen receptor beta (ER-beta) signaling pathway - cell viability counter screen (AID 1259382); further: nearly all actives have a fitted effect of over 55% in size; further: potency means the concentration at half of the fitted maximal effect
In short: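 CellTiter-Glo ATP luminescence measured after the LiveBLAzer read in the same wells; ER-beta-UAS-bla HEK293T cells, 16 hr compound treatment with 1nM 17-beta-estradiol agonist at 37C, 5% CO2.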

[3] = molecular target: Estrogen receptor (Homo sapiens) (UniProt P03372); assay: qHTS assay to identify small molecule agonists of the estrogen receptor alpha (ER-alpha) signaling pathway in the presence of an antagonist (AID 1259383; calls by dose curve; further: top concentration of the series differs between compounds; nearly all actives have a fitted effect of over 15% in size)
In short: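 Luminescent ERE-luciferase reporter, VM7Luc4E2 cells (endogenous ER-alpha); 10.0nM ICI-182,780 final; 15-point compound titration; 22hr at 37C; ONE-Glo, 30min RT.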

[4] = qHTS assay to identify small molecule agonists or antagonists of the thyroid stimulating hormone receptor (TSHR) signaling pathway - wild type cell line counter screen (AID 1259384; calls by dose curve)
In short: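 Wild-type HEK293 cells were plated 18 h at 37 C/5% CO2, pin-dosed with compound plus Ro20-1724 medium, held 30 min at room temperature, then given cAMP-d2 and anti-cAMP-cryptate; fluorescence was read after 1 h. Fifteen concentrations, triplicate.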

[5] = molecular target: Thyrotropin receptor (Homo sapiens) (UniProt P16473); assay: qHTS assay to identify small molecule antagonists of the thyroid stimulating hormone receptor (TSHR) signaling pathway (AID 1259385; calls by dose curve; further: nearly all actives have a fitted effect of over 20% in size; further: potency means the concentration at half of the fitted maximal effect)
In short: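 TSHR-HEK293 cells were plated and held 18 h at 37C/5% CO2, then given compound plus Ro20-1724 and stimulated with TSH at 1.5 ng/mL final. After 30 min at room temperature, cAMP was detected with cAMP-d2/anti-cAMP-cryptate (1 h) by fluorescence.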

[6] = qHTS assay to identify small molecule agonists of the estrogen receptor alpha (ER-alpha) signaling pathway in the presence of an antagonist - cell viability counter screen (AID 1259386);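 further: cells exposed to compounds for 22 h at 37 °C before the viability read; nearly all actives have a fitted effect of over 30% in size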; further: potency means the concentration at half of the fitted maximal effect
In short: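 Using estrogen-depleted VM7Luc4E2 cells, the 15-concentration compound series was applied together with 10.0nM ICI-182,780 and incubated 22hr at 37C/5% CO2. Cell viability was then scored by CellTiter-Fluor.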

[7] = molecular target: Progesterone receptor (Homo sapiens) (UniProt P06401); assay: qHTS assay to identify small molecule antagonists of the progesterone receptor (PR) signaling pathway (AID 1346795; active means well fitted inhibition curve with a large enough effect in the signal ratio in the repeat runs, not every such curve was filed as active; the % refers to the signal ratio; further: potency means the concentration at half of the fitted maximal effect)
In short: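 PR-UAS-bla HEK293T cells with beta-lactamase reporter under UAS control, in 2% charcoal-stripped FBS, treated with compounds plus 1 nM promegestone (R5020, final) for 16 hr at 37C. Read-out: FRET beta-lactamase substrate fluorescence after 2 hr at room temperature.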

[8] = qHTS assay to identify small molecule antagonists of the progesterone receptor (PR) signaling pathway - cell viability counter screen (AID 1346798); further: nearly all actives have a fitted effect of over 50% in size; further: potency means the concentration at half of the fitted maximal effect
In short: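 PR-UAS-bla HEK293T cells, 3,000/well in 2% charcoal-stripped FBS medium, dosed with compounds plus R5020 agonist and incubated 16 h at 37C. Viability then measured in the same wells by CellTiter-Glo luminescence after 30 min at RT.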

[9] = qHTS assay to identify small molecule agonists of the progesterone receptor (PR) signaling pathway - cell viability counter screen (AID 1346799; calls by dose curve; further: nearly all actives have a fitted effect of over 45% in size; further: potency means the concentration at half of the fitted maximal effect)
In short: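 Counter screen in the PR-UAS-bla HEK293T wells (2% charcoal-stripped FBS, 16 h compound exposure at 37 C) after the bla read. CellTiter-Glo added, 30 min at room temperature, luminescence read as cell viability.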

[10] = qHTS assay to identify small molecule antagonists of the TGF-beta/Smad signaling pathway - cell viability counter screen (AID 1346824); further: nearly all actives have a fitted effect of over 50% in size; further: potency means the concentration at half of the fitted maximal effect
In short: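 SBE-bla HEK 293T cells were plated overnight at 37 C, then given compounds in DMSO plus TGF-beta1 (added as 0.25 ng/mL solution) for 5 hr. After the bla read, CellTiter-Glo was added to the same wells and luminescence read after 30 min at room temperature.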

[11] = qHTS assay to identify small molecule agonists of the TGF-beta/Smad signaling pathway - cell viability counter screen (AID 1346829); further: nearly all actives have a fitted effect of over 45% in size; further: potency means the concentration at half of the fitted maximal effect
In short: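 CellTiter-Glo luminescence readout; SBE-bla HEK 293T cells, overnight plating, compound 5 hr at 37 C/5% CO2, then bla substrate 2 hr RT, then CellTiter-Glo 30 min RT.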

[12] = qHTS assay to identify small molecule agonists of the TGF-beta/Smad signaling pathway (AID 1346859; active means well fitted activation curve with a large enough effect in the signal ratio in the repeat runs, not every such curve was filed as active; the % refers to the signal ratio; further: series mostly up to about 77 µM)
In short: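 SBE-bla HEK293T cells plated overnight, then compound exposure for 5 h at 37 C. Beta-lactamase reporter read with LiveBLAzer B/G FRET substrate after 2 h at room temperature, fluorescence at 405 nm excitation, 460/530 nm emission.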

[13] = molecular target: Thyrotropin-releasing hormone receptor (Homo sapiens) (UniProt P34981); assay: qHTS assay to identify small molecule antagonists of the thyrotropin-releasing hormone receptor (TRHR) signaling pathway (AID 1346877; active means well fitted inhibition curve with a large enough effect in the repeat runs, not every such curve was filed as active; further: potency means the concentration at half of the fitted maximal effect)
In short: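 Calcium signal in dye-loaded TRHR/HEK293 cells; compounds added 5 min before TRH (1 nM final); fluorescence monitored 3 min at 1 s steps.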

[14] = molecular target: Thyrotropin-releasing hormone receptor (Homo sapiens) (UniProt P34981); assay: qHTS assay to identify small molecule agonists of the thyrotropin-releasing hormone receptor (TRHR) signaling pathway (AID 1346891; calls by dose curve; further: potency means the concentration at half of the fitted maximal effect; on activation: series mostly up to about 58 µM)
In short: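 HEK293 cells expressing TRHR plated 18 h at 37 C/5% CO2, calcium dye-loaded 2 h at 37 C, then compound added (agonist mode); kinetic calcium fluorescence read 3 min at 1 s intervals; 15 concentrations in triplicate.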

[15] = Human pregnane X receptor (PXR) small molecule agonists, qHTS cell viability counter screen (AID 1346977); further: nearly all actives have a fitted effect of over 50% in size; further: potency means the concentration at half of the fitted maximal effect
In short: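 PXR-Luc HepG2 cells (2,000/well, 5% charcoal-stripped FBS) preincubated 5 hr, then exposed to compounds 24 hr at 37 C. Viability read in the same wells by CellTiter-Fluor fluorescence, reagent added at 23 hr, 1 hr incubation.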

[16] = qHTS assay to identify small molecule agonists of the estrogen receptor beta (ER-beta) signaling pathway - cell viability counter screen (AID 1259380); further: nearly all actives have a fitted effect of over 30% in size; further: potency means the concentration at half of the fitted maximal effect
In short: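 Compounds dissolved in DMSO were pin-transferred onto ER-beta-UAS-bla HEK293T cells that had settled 6 hr, and exposure ran 16 hr at 37C. Following the reporter read, CellTiter-Glo luminescence after 30 min at room temperature indicated cytotoxicity.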

[17] = molecular target: Progesterone receptor (Homo sapiens) (UniProt P06401); assay: qHTS assay to identify small molecule agonists of the progesterone receptor (PR) signaling pathway (AID 1346784; calls by dose curve; further: nearly all actives have a fitted effect of over 30% in size)
In short: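 PR-UAS-bla HEK 293T cells (beta-lactamase reporter under UAS) in 2% charcoal-stripped FBS, dosed with 23 nL compound after 6 hr, incubated 16hr at 37C. LiveBLAzer B/G FRET substrate added, fluorescence read after 2 hours.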

[18] = molecular target: Androgen receptor (Homo sapiens) (UniProt P10275); assay: qHTS assay to identify small molecule agonists of the androgen receptor (AR) signaling pathway in the presence of an antagonist (AID 1259381; calls by dose curve; further: nearly all actives have a fitted effect of over 15% in size)
In short: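 Plated MDA-kb2 cells (3,000/well) were pre-incubated 5hr, given nilutamide (3.0uM final) or buffer, then dosed with compounds in DMSO at 15 concentrations. Luciferase activity was quantified by luminescence after 16hr at 37C.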

Progesterone receptor (Homo sapiens), sequence (P06401 whole entry, looked up): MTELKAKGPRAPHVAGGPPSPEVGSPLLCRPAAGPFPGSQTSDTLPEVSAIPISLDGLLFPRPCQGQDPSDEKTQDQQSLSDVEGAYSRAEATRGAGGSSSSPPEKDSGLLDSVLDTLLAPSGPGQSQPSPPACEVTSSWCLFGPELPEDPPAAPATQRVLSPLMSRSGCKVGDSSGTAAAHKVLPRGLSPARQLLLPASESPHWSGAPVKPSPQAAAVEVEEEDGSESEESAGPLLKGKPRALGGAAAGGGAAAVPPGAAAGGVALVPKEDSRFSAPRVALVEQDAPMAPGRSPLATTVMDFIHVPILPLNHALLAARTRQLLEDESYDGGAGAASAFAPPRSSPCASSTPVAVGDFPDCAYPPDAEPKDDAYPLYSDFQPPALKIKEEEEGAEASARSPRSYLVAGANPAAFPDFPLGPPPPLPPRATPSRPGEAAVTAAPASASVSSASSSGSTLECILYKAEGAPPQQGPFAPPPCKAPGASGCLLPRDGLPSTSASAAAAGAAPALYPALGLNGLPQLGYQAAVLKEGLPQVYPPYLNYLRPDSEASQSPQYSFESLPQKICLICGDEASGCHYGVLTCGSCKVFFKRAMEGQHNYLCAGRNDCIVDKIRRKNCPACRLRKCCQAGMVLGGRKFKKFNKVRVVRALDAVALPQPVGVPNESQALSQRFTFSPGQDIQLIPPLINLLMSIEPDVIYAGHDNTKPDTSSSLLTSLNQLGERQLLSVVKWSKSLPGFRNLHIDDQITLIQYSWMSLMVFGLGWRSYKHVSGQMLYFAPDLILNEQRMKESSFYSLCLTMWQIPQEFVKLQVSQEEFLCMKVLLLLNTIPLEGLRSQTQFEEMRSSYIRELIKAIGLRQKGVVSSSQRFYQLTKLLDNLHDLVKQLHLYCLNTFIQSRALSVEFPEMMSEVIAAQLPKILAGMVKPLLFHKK
Estrogen receptor (Homo sapiens), sequence (P03372 whole entry, looked up): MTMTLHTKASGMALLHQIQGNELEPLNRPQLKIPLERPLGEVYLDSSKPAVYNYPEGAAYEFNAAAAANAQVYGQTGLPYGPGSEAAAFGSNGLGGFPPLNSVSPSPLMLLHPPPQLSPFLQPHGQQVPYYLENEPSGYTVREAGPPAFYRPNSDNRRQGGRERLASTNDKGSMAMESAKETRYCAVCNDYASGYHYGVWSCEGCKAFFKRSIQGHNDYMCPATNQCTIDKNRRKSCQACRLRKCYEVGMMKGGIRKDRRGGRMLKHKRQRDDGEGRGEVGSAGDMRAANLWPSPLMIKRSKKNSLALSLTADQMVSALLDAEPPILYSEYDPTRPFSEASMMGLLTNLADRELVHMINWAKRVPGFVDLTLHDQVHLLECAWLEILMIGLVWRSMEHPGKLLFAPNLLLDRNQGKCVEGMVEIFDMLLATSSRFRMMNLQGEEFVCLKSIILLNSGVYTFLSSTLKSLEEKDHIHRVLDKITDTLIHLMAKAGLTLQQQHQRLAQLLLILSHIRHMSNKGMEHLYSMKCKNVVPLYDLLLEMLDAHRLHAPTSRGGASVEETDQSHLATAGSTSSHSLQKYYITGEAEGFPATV
Thyrotropin receptor (Homo sapiens), sequence (P16473 whole entry, looked up): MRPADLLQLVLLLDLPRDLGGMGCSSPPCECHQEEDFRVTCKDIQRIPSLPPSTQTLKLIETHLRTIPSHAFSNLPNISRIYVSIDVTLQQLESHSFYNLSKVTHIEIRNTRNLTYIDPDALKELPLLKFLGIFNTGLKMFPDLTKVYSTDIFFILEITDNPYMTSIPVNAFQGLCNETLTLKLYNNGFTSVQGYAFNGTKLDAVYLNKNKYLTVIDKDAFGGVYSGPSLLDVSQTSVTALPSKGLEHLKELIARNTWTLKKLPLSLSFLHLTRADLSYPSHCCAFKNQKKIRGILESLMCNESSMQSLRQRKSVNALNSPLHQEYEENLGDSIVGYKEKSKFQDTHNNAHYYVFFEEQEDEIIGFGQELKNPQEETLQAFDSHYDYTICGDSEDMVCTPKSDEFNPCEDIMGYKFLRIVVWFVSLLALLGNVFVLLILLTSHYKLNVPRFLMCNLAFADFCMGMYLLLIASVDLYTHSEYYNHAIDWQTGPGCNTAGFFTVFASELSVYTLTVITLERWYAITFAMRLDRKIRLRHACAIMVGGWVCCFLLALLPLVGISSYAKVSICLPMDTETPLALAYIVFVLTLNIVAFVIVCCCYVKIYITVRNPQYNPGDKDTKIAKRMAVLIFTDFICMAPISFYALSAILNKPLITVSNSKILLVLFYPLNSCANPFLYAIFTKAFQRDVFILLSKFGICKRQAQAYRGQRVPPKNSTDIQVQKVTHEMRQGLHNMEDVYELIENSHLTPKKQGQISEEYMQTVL
Thyrotropin-releasing hormone receptor (Homo sapiens), sequence (P34981 whole entry, looked up): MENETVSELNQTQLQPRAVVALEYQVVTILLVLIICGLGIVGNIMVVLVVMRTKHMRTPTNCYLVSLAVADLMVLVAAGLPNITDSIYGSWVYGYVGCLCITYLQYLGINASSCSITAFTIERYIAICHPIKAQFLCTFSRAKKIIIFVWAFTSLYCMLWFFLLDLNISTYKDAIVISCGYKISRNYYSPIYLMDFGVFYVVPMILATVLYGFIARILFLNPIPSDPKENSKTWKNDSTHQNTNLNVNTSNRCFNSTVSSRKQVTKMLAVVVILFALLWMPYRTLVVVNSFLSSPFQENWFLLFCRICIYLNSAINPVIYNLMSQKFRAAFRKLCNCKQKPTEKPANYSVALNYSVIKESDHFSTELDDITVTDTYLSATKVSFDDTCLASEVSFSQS
Androgen receptor (Homo sapiens), sequence (P10275 whole entry, looked up): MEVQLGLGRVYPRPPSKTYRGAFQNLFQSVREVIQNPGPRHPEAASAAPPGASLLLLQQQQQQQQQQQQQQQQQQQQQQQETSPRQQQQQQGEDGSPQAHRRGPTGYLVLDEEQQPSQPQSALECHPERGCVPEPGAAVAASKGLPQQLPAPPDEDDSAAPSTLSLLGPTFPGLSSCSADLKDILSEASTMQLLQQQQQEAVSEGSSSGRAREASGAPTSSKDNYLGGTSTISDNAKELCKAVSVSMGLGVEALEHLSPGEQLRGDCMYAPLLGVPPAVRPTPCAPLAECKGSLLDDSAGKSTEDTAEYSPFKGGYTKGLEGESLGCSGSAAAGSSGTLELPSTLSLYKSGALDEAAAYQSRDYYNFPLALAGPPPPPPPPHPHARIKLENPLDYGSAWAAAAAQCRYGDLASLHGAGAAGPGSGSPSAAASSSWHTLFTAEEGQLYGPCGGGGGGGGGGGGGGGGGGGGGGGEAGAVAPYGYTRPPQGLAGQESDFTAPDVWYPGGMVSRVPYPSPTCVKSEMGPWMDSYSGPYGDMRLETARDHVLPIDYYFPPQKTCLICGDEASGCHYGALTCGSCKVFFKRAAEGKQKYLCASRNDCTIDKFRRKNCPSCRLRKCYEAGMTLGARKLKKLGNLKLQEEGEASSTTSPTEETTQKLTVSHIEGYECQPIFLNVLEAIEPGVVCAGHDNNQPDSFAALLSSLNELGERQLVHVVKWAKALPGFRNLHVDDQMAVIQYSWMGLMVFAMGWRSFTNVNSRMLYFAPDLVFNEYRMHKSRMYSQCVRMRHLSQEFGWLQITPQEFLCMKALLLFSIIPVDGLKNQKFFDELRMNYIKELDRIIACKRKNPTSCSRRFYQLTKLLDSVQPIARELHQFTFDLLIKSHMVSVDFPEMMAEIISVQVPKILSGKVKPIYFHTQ

SMILES	Potency [1]	Potency [2]	Potency [3]	outcome [4]	Potency [5]	Potency [6]	Potency [7]	Potency [8]	Potency [9]	Potency [10]	Potency [11]	outcome [12]	Potency [13]	Potency [14]	Potency [15]	Potency [16]	Potency [17]	Potency [18]
CCOC(=O)OC1=C(c2cc(C)ccc2C)C(=O)NC12CCC(OC)CC2 (stereo unspecified)	inactive	inactive	inactive	inactive	inactive	inactive	inactive	inactive	inactive	inactive	inactive	inactive	inactive	inactive	inactive			
CC(c1ccc(O)cc1)c1ccc(O)cc1	inactive	45.5 µM (active) and inactive		inactive	inactive	inactive	6.86 µM (active)			inactive	inactive	inactive	inactive	inactive	inactive	40.6 µM (active) and inactive		
CN(C)C1CSSSC1	inactive	inactive	inactive	inactive	inactive	inactive	inactive	inactive	inactive		inactive	inactive	inactive	inactive	inactive		inactive	
N#C/C=C/C#N	inactive			inactive		inactive	45.3 µM (active)	inactive	inactive	inactive	inactive	inactive	inactive	inactive	inactive	inactive	inactive	
CC(=O)[O-].CC(=O)[O-].[Hg+2]	10.9 µM (active)	6.11 µM (active)				21.7 µM (active)		1.37 µM (active)	3.44 µM (active)	13.8 µM (active)	24.5 µM (active)				6.11 µM (active)	3.06 µM (active)		
CCCCOCN(C(=O)CCl)c1c(CC)cccc1CC	inactive	inactive	inactive	inactive	61.1 µM (active)	inactive				inactive	inactive						inactive	
O=C(O)COc1nc(Cl)c(Cl)cc1Cl	inactive	inactive	inactive	inactive		inactive			27.9 µM (active)	inactive			inactive	inactive	inactive			
CC(=O)c1cc(C(C)(C)C)cc2c1CCC2(C)C	inactive	inactive	inactive			inactive	inactive	inactive	inactive	inactive	inactive	inactive	inactive	inactive	inactive	inactive	inactive	
C=CC(=O)OCCCCOC(=O)C=C	54.5 µM (active)		inactive	inactive	inactive	inactive	inactive	inactive	inactive	inactive	inactive	inactive	inactive	inactive		inactive		
CCN(CC)c1c([N+](=O)[O-])cc(C(F)(F)F)c(N)c1[N+](=O)[O-]	inactive	inactive	inactive	inactive						inactive	inactive	inactive	inactive	inactive	inactive		inactive	inactive
CCCCCCCCCCCCCCCC[N+](C)(C)C	29.5 µM (active) and 48.6 µM (active) and 26.6 µM (active)	23.5 µM (active) and 54.5 µM (active) and 23.7 µM (active)		inactive	inactive	inactive		29.8 µM (active)			inactive and 54.9 µM (active)	inactive	inactive and 30.1 µM (active)	inactive and 27.5 µM (active)	61.1 µM (active)	9.34 µM (active) and 24.3 µM (active) and 11.9 µM (active)	inactive	
C=CCOC(N)=O	inactive	inactive		inactive	inactive	inactive	inactive	inactive	inactive	inactive	inactive	inactive	inactive	inactive	inactive	inactive	inactive	
CC(=O)[O-].CC(=O)[O-].O.O.[Cd+2]	inactive	53.7 µM (active)				60.3 µM (active)	0.603 µM (active)	19.1 µM (active)	15.1 µM (active)		inactive	inactive			8.51 µM (active)	60.3 µM (active)		
CCS(=O)(=O)c1cccnc1S(=O)(=O)NC(=O)Nc1nc(OC)cc(OC)n1	inactive	inactive		inactive	inactive	inactive	inactive	inactive	inactive	inactive	inactive	inactive	inactive	inactive	inactive	inactive	inactive	
